PrPC TRFRET: inhibitors of human cell surface prion protein PrPC, primary screen, cell-based, TR-FRET | TR-FRET read-out | inhibition, % at 13.8 µM | 0.43% of 370,000 active | AID 720596, 2013 | Major prion protein (Homo sapiens), P04156; in the data active = inhibition above about 24%; note: 0% = median of the test wells and 100% = reference compound wells
VHR inh abs: VHR1 phosphatase inhibitors, primary screen, biochemical, absorbance, uHTS; 0.52% of 290,000 active; Dual specificity protein phosphatase 3 (Homo sapiens), P51452; inhibition, % at 13.3 µM; recombinant VHR phosphatase, pNPP absorbance; in the data active = inhibition above about 50%
Target sequence (P51452 whole entry, looked up): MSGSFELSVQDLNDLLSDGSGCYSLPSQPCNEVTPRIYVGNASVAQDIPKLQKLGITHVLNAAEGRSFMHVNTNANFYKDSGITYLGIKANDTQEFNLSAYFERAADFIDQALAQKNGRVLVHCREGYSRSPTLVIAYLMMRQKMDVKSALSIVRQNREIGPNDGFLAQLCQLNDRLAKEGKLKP
Sa RN4220 lethal: growth inhibition of S. aureus RN4220, primary screen, OD600 | 16 h | inhibition, % (no concentration beside the values) | 0.33% of 330,000 active | AID 1259311, 2017; in the data active = inhibition above about 85%;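 note: plate controls were untreated cells for no effect and reference antibiotic for full effect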
BJeLR lethal: MLPCN primary cell-based screen for lethality selective to Ras in HRASV12 cells; BJeLR (HRASV12) viability, CellTiter-Glo ATP luminescence, 48 h; inhibition, % (concentration not given with the values); 0.17% of 300,000 active; AID 1554, 2009; in the data active = inhibition above about 50%
3CLpro inhibitor: SARS-CoV 3CLpro protease inhibitors, primary screen, biochemical, quenched FRET | Replicase polyprotein 1ab (Severe acute respiratory syndrome coronavirus), P0C6X7 | recombinant SARS-CoV 3CLpro, quenched FRET peptide cleavage | inhibition, % at 6 µM | 0.14% of 290,000 active | AID 1706, 2009; in the data active = inhibition above about 12%
Sa ugtP lethal: growth inhibition of ugtP-null S. aureus, primary screen, RN4220 ugtP deletion, OD600 | 16 h | growth inhibition, % (test concentration not listed) | 0.54% of 330,000 active | AID 1259309, 2017; in the data active = growth inhibition above about 68%;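 note: plate controls were untreated wells for no effect and antibiotic for full effect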
Active calls of the source: *. In the library only some 1.4% were active in any assay of this set; here they are far more common.

What do the screens show for `Cc1cc([N+](=O)[O-])c(C)cc1-c1ccc(C=NNC(=O)c2cccnc2)o1`?
Sa RN4220 lethal: 10; Sa ugtP lethal: 3

How did CC(C)CC(=O)NC(=S)Nc1ccc(NC(=O)c2ccco2)cc1 do in these assays?
PrPC TRFRET: 14; VHR inh abs: -5; Sa RN4220 lethal: 4; BJeLR lethal: -1; 3CLpro inhibitor: 2; Sa ugtP lethal: 89*

Results for COc1ccc(CCN2CC(C(=O)N(C)Cc3ccccc3OC)CCC2=O)cc1 (centres undefined) ?
PrPC TRFRET: 4; VHR inh abs: 53*; Sa RN4220 lethal: 1; BJeLR lethal: 4; 3CLpro inhibitor: -6; Sa ugtP lethal: -1

Results for C=CCOc1cccc(C=C2C(=O)N(Cc3ccc(C)cc3)C(C)=C2C(=O)OC)c1 ?
Sa RN4220 lethal: -6; Sa ugtP lethal: -8

Results for Cc1ccc2c(c1)sc(-c1ccc(N(C)C)cc1)[n+]2C ?
PrPC TRFRET: -16; VHR inh abs: -5; Sa RN4220 lethal: 100*; BJeLR lethal: 45; 3CLpro inhibitor: -7; Sa ugtP lethal: 101*

Results for O=C(Nc1cc(Cl)cc(Cl)c1)N1CCCC1 ?
PrPC TRFRET: -6; VHR inh abs: 8; Sa RN4220 lethal: 91*; BJeLR lethal: 4; 3CLpro inhibitor: 5; Sa ugtP lethal: 92

What do the screens show for `CC(C)n1cc(C=C2NC(=O)NC2=O)c2ccccc21`?
Sa RN4220 lethal: 8; Sa ugtP lethal: 2

What do the screens show for `COc1cccc(C2=CC(=O)CC(c3ccc(Cl)cc3)C2)c1` (centres undefined)?
Sa RN4220 lethal: -1; Sa ugtP lethal: 3

Results for CN1CCN(c2ccc(NC(=S)NC(=O)c3cccc4c(Cl)cccc34)cc2)CC1 ?
PrPC TRFRET: 1; VHR inh abs: 20; Sa RN4220 lethal: -4; BJeLR lethal: 10; 3CLpro inhibitor: 4; Sa ugtP lethal: 98*

What do the screens show for `COC(=O)C1=C(C(=O)OC)C2N(Cc3ccccc3)c3ccccc3[C@@]23CC(C(=O)OC)N(C(=O)NC2CCCCC2)C3=N1` (some centres undefined)?
Sa RN4220 lethal: -4; Sa ugtP lethal: 7

What do the screens show for `COc1ccc(S(=O)(=O)N2CCC(C(=O)NCCC(=O)Nc3ccc(Cl)cc3)CC2)cc1`?
PrPC TRFRET: -5; VHR inh abs: 57*; Sa RN4220 lethal: 2; BJeLR lethal: 1; 3CLpro inhibitor: -6; Sa ugtP lethal: 0

Results for O=C(Nc1nnc(C(F)(F)F)s1)C1COc2ccccc2O1 (centres undefined) ?
PrPC TRFRET: 2; VHR inh abs: 2; Sa RN4220 lethal: 91; BJeLR lethal: 4; 3CLpro inhibitor: -1; Sa ugtP lethal: 88*

What do the screens show for `O=C(NC(=S)Nc1ccc(S(=O)(=O)Nc2nccs2)cc1)c1cccnc1`?
PrPC TRFRET: 8; VHR inh abs: 11; BJeLR lethal: 3; 3CLpro inhibitor: 0

Results for Cc1nn(C)cc1CN(C)C(=O)c1ccc(OC2CCN(Cc3ccccn3)CC2)cc1 ?
PrPC TRFRET: -5; VHR inh abs: 23; Sa RN4220 lethal: 3; BJeLR lethal: 2; 3CLpro inhibitor: 2; Sa ugtP lethal: 3

Results for CCCCCC(=O)Nc1cccc(C2=NOC3(C2)CC(C(N)=O)N(C(=O)C2CCC(=O)N2)C3)c1 (centres undefined) ?
Sa RN4220 lethal: 6; Sa ugtP lethal: 1

What do the screens show for `CCN1/C(=C/c2sc(-c3ccccc3C)c[n+]2C)Sc2ccccc21`?
PrPC TRFRET: 14; VHR inh abs: 3; Sa RN4220 lethal: 100*; BJeLR lethal: 17; 3CLpro inhibitor: -1; Sa ugtP lethal: 101*

Results for OC(CNCC1CCCCC1)COc1ccccc1 (centres undefined) ?
PrPC TRFRET: 6; VHR inh abs: 51*; Sa RN4220 lethal: 2; BJeLR lethal: -1; 3CLpro inhibitor: 3; Sa ugtP lethal: 12

Results for CCn1cc(C(=O)O)c(=O)c2cc(F)c(N3CCN(C(=S)NC(=O)c4ccc(F)c(F)c4)CC3)cc21 ?
PrPC TRFRET: 2; VHR inh abs: -4; Sa RN4220 lethal: 100*; BJeLR lethal: -9; 3CLpro inhibitor: -3; Sa ugtP lethal: 100*

What do the screens show for `COc1ccc(NC2CCCN(C(=O)CCc3ccncc3)C2)cc1OC` (centres undefined)?
PrPC TRFRET: -12; VHR inh abs: 54*; Sa RN4220 lethal: -1; BJeLR lethal: 5; 3CLpro inhibitor: -8; Sa ugtP lethal: -2

Results for O=C(NC1CCCCC1)C1CCCN1S(=O)(=O)c1ccc(Cl)cc1 (centres undefined) ?
PrPC TRFRET: -3; VHR inh abs: 53*; Sa RN4220 lethal: 3; BJeLR lethal: -4; 3CLpro inhibitor: -5; Sa ugtP lethal: 6

Results for CCOCCCNC(=S)N(CCO)Cc1cc2cc3c(cc2[nH]c1=O)OCCO3 ?
PrPC TRFRET: 1; VHR inh abs: 50*; Sa RN4220 lethal: 1; BJeLR lethal: 1; 3CLpro inhibitor: -10; Sa ugtP lethal: 8

What do the screens show for `CN(C)c1nc2sc3c(c2c(=O)n1C)CC(C)(C)OC3`?
PrPC TRFRET: -1; VHR inh abs: 60*; Sa RN4220 lethal: 19; BJeLR lethal: 2; 3CLpro inhibitor: 1; Sa ugtP lethal: 18

What do the screens show for `Cc1cccc(NC(=O)N2CCCCCC2)c1`?
PrPC TRFRET: -1; VHR inh abs: 15; Sa RN4220 lethal: 1; BJeLR lethal: 1; 3CLpro inhibitor: -1; Sa ugtP lethal: -2

Results for CC(=O)n1cc(C2C=C(C(=O)N3CCN(C)CC3)OC(OCc3ccc(CO)cc3)C2)c2ccccc21 (centres undefined) ?
Sa RN4220 lethal: 3; Sa ugtP lethal: -1

What do the screens show for `C#CCOCCOCCOCCNc1nc(N2CCOCC2)nc(N2CCN(C(=O)C(Cc3cc4ccccc4[nH]3)n3cc(C(N)CC(C)C)nn3)CC2)n1` (centres undefined)?
Sa RN4220 lethal: 4; Sa ugtP lethal: 6

What do the screens show for `Cc1ccc(C(=O)N2CCN(c3ccc(NC(=S)NC(=O)Cc4ccccc4)cc3)CC2)cc1`?
PrPC TRFRET: 15; VHR inh abs: 25; Sa RN4220 lethal: 6; BJeLR lethal: 0; 3CLpro inhibitor: 0; Sa ugtP lethal: 90*

Results for O=C1C=CC2=C3c4cc(O)c(O)cc4CC3(O)COC2=C1O (centres undefined) ?
PrPC TRFRET: 25*

What do the screens show for `O=C(N[C@H](CO)[C@H](O)c1ccc([N+](=O)[O-])cc1)C(Cl)Cl`?
PrPC TRFRET: 5; Sa RN4220 lethal: 98*; BJeLR lethal: -10; Sa ugtP lethal: 98*
